High-throughput results (PubChem)
NS1 function inh: blocks influenza NS1 protein function. 270,000 compounds, 0.4% hits. Potency, µM (doses to about 46.1 µM), for inactives: at the highest dose activity, positive = more growth; calls by dose curve; also: potency is read from the fitted curve at half-maximal effect; actives are rising curves; nearly all actives have a fitted effect of over 50% in size
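Growth recovery, yeast-based: influenza A NS1 expressed in S. cerevisiae causes slow growth, and suppressors are detected by OD600. The parent strain without NS1 is used as positive control.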
Shiga inhibitor: Shiga toxin inhibition. 290,000 compounds, 9.2% hits. inhibition, % at 38.7 µM. Vero cells, Shiga toxin protein synthesis inhibition reporter. AID 2315; in the data active = inhibition mostly above about 28%, no sharp cut-off; inactive = mostly below about 43%; also: 0% is about no effect
FBPA Giardia inh: Giardia lamblia aldolase inhibition | purified Giardia FBPA | Potency, µM (top dose mostly 59.6 µM), without a hit: at the top dose activity, negative = inhibition, usual class: inhibitors | 290,000 compounds, 0.71% hits | AID 2451; also: potency is read from the fitted curve at half-maximal effect; % is scaled to controls: 0 for no effect and ±100 for the full control effect; nearly all actives have a fitted effect of over 55% in size
Target sequence (A8B2U2 whole entry, looked up): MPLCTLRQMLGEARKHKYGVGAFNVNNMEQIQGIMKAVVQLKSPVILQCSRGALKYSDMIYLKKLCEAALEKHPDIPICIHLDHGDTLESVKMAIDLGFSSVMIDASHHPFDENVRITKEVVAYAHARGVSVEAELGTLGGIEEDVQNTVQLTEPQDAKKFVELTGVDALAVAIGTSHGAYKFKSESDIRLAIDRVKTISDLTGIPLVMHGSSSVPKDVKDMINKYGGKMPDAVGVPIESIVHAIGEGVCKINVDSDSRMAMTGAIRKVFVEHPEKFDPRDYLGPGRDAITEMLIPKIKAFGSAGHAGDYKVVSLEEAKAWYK
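40 nM FBPA preincubated 10 min at RT with compound (up to 57.5 uM final), then substrate plus GAPDH/TPI/NAD/arsenate coupling and diaphorase/resazurin added. Fluorescence read after 20 min at RT, 525/598 nm.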
Pf growth 96h: P. falciparum growth inhibition at 96 hour, primary screen for plastid delayed-death inhibitors. P. falciparum luciferase reporter growth, 96 h. Potency, µM (highest dose often 28.7 µM), without a hit: at the highest dose activity change, negative = inhibition, actives largely listed as inhibitors. 320,000 compounds, 6.9% hits. AID 504834; also: potency is read from the fitted curve at half-maximal effect; % is scaled to controls: 0 for no effect and ±100 for the full control effect
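96 h incubation, 37 C, 5% CO2, of luciferase-reporter P. falciparum-infected RBCs (2% hematocrit, 0.05% parasitemia final) with test compounds; endpoint luminescence.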
Cycloheximide cs: counter-screen for Shiga toxin inhibitors: cycloheximide protein synthesis inhibition | cell reporter, cycloheximide protein synthesis inhibition counterscreen | max response, % | 300,000 compounds, 12% hits; in the data active = max response mostly above about 13%, no sharp cut-off; inactive = mostly below about 14%; also: read at 38.3 µM for the half of the compounds with a filed dose; 0% is about no effect
Pf growth 48h: P. falciparum growth inhibition at 48 hours (one generation); P. falciparum luciferase growth in erythrocytes, 48 h; Potency, µM (titrated, usually from 28.7 µM), inactives show at the highest dose activity change, negative = inhibition, hits mostly inhibitors; 310,000 compounds, 5.9% hits; also: potency is read from the fitted curve at half-maximal effect; % is scaled to controls: 0 for no effect and ±100 for the full control effect
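Cell-based growth assay: transgenic P. falciparum expressing firefly luciferase, cultured in red cells within RPMI 1640 containing 0.5% w/v Albumax, 24 mM bicarbonate and gentamycin. A drop in luciferase activity indicates inhibition.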
The depositor's hits bear a star; [ ] = another dose, or the depositor's remark. Only some compounds are listed: those with a hit (about 21% of all), similar ones and a draw of the others. Unless noted, calls follow the shape of the dose curve; as a rule, active = well fitted curve in the direction sought with a large enough effect; inconclusive = small, poorly fitted or top-dose-only effect, or another doubt; inactive = no such curve, though single readings can be large; an effect the other way counts as inactive or inconclusive.

How did Cc1ccc(C2CCN(C(=O)Nc3ccccc3)C2)cc1 (stereo unspecified) do in these assays?
NS1 function inh: -82.6%; Shiga inhibitor: 149.7*; FBPA Giardia inh: 4.4%; Pf growth 96h: -1.8%; Cycloheximide cs: 39.1*; Pf growth 48h: 64.0%

How did CCCCCCCCCCCCCCC[C@H](O)[C@H](N)CO do in these assays?
NS1 function inh: -1.4%; FBPA Giardia inh: -1.6%; Pf growth 96h: inconclusive; Pf growth 48h: -29.2%

Results for Cc1cc2ncn(/N=C/c3ccc(-c4ccccc4)o3)c2cc1C ?
NS1 function inh: 16.1%; Shiga inhibitor: -3.4; FBPA Giardia inh: -0.6%; Pf growth 96h: 4.0%; Cycloheximide cs: 7.1; Pf growth 48h: 15.9%

Results for CC(C)(C)OC(=O)N1CCC[C@H]1c1nnc(SCc2cccc(Cl)c2)o1 ?
NS1 function inh: -0.6%; Shiga inhibitor: 16.3; FBPA Giardia inh: -0.6%; Pf growth 96h: -10.5%; Cycloheximide cs: 1.5; Pf growth 48h: -22.1%

How did O=C1c2ccccc2-c2nnc(-c3ccc(O)cc3)cc21 do in these assays?
NS1 function inh: 1.1%; Shiga inhibitor: 26.4; FBPA Giardia inh: -13.8%; Pf growth 96h: -24.1%; Cycloheximide cs: 19.8*; Pf growth 48h: 97.3%

How did N#C/C(=C/c1ccc(N2CCOCC2)o1)c1ccc(Br)cc1 do in these assays?
NS1 function inh: -13.0%; Shiga inhibitor: 109.5*; Pf growth 96h: 5.22µM*; Cycloheximide cs: 76.8*; Pf growth 48h: 76.0%

Results for O=C(/C=C\Nc1ccc2c(c1)OCO2)c1ccc(Cl)s1 ?
Shiga inhibitor: 71.2*; FBPA Giardia inh: -5.7%; Pf growth 96h: 12.7%; Cycloheximide cs: 57.1*; Pf growth 48h: 487.5%

What do the screens show for `CCOc1cccc(C(=O)NC(=S)Nc2ccc(N3CCN(CC)CC3)cc2)c1`?
NS1 function inh: 4.6%; Shiga inhibitor: 50.8; FBPA Giardia inh: -15.1%; Pf growth 96h: inconclusive; Cycloheximide cs: 0.4; Pf growth 48h: inconclusive

How did OC1(c2ccc(F)cc2)CSC(=Nc2cccnc2)N1Cc1ccco1 (stereo unspecified) do in these assays?
NS1 function inh: -34.5%; Shiga inhibitor: -3.7; FBPA Giardia inh: -0.6%; Pf growth 96h: 2.33µM*; Cycloheximide cs: 2.5; Pf growth 48h: 5.86µM*

How did O=C(NCCc1ccc(F)cc1)N1CCOCC1 do in these assays?
NS1 function inh: 24.5%; Shiga inhibitor: 22.6; FBPA Giardia inh: 5.2%; Cycloheximide cs: 18.1*; Pf growth 48h: 37.9%

Results for O=C(NCc1ccco1)C(c1ccccc1)N(Cc1cccnc1)C(=O)Cn1nnc2ccccc21 (stereo unspecified) ?
NS1 function inh: 1.2%; Shiga inhibitor: -3.9; FBPA Giardia inh: 0.2%; Cycloheximide cs: -5.2; Pf growth 48h: -14.9%

How did NS(=O)(=O)c1ccc(NC(=O)Nc2cccc(Cl)c2)cc1 do in these assays?
NS1 function inh: 5.5%; Shiga inhibitor: 25.2; FBPA Giardia inh: -9.7%; Pf growth 96h: -12.4%; Cycloheximide cs: 19.3*; Pf growth 48h: 7.9%

How did CCC(=O)c1ccc(OCC(=O)OC(C)C(=O)NCc2ccc3c(c2)OCO3)cc1 (stereo unspecified) do in these assays?
Pf growth 96h: 21.3%; Pf growth 48h: inconclusive

What do the screens show for `Cc1nonc1CN(C)C(=O)CC1C(=O)NCCN1Cc1ccc(F)c(F)c1` (stereo unspecified)?
NS1 function inh: -0.2%; Shiga inhibitor: -13.1; FBPA Giardia inh: -18.8%; Pf growth 96h: 45.7%; Cycloheximide cs: -1.3; Pf growth 48h: 40.9%

What do the screens show for `Cc1ccc(-n2nc3c(c2NC(=O)c2c(-c4ccccc4Cl)noc2C)CSC3)cc1`?
NS1 function inh: -18.4%; Shiga inhibitor: -3.2; FBPA Giardia inh: -1.7%; Pf growth 96h: 20.1%; Cycloheximide cs: 20.9; Pf growth 48h: 13.1µM*

What do the screens show for `COCCCn1c(=NC(=O)c2ccncc2)c(C#N)cc2c(=O)n3cccc(C)c3nc21`?
NS1 function inh: 14.0%; Shiga inhibitor: -10.3; FBPA Giardia inh: -3.4%; Pf growth 96h: 3.3%; Cycloheximide cs: 2.2; Pf growth 48h: 2.94µM*

What do the screens show for `COC(=O)c1c(-c2ccc(C)cc2)csc1NC(=O)c1c(-c2ccccc2)noc1C`?
NS1 function inh: 8.2%; Shiga inhibitor: -2.4; FBPA Giardia inh: 0.5%; Pf growth 96h: 0.0%; Cycloheximide cs: 1.8; Pf growth 48h: inconclusive

Results for O=C(Nc1cccnc1)c1ccc(N2CCOCC2)c([N+](=O)[O-])c1 ?
NS1 function inh: 4.3%; Shiga inhibitor: -2.1; FBPA Giardia inh: -19.6%; Pf growth 96h: inconclusive; Cycloheximide cs: 1.1; Pf growth 48h: 4.9%

Results for COc1ccc(-c2cc3c(=O)n(CC(=O)N4CCCC4)ncn3n2)cc1 ?
NS1 function inh: -0.4%; Shiga inhibitor: 11.0; Pf growth 96h: inconclusive; Cycloheximide cs: -1.5; Pf growth 48h: 38.5%

Results for c1ccc(CSc2nnc(Cc3ccccn3)o2)cc1 ?
NS1 function inh: 1.9%; Shiga inhibitor: 45.7; FBPA Giardia inh: -1.4%; Cycloheximide cs: 25.2*; Pf growth 48h: 29.2%

Results for CCn1c2ccccc2c2nnc(SCCN3CCOCC3)nc21 ?
NS1 function inh: -0.6%; FBPA Giardia inh: inconclusive; Pf growth 96h: -12.0%; Cycloheximide cs: -0.9; Pf growth 48h: 0.1%

What do the screens show for `c1ccc(Cn2c(CNc3nc4ccccc4n3CCN3CCOCC3)nc3ccccc32)cc1`?
NS1 function inh: -19.8%; Shiga inhibitor: -6.9; FBPA Giardia inh: 3.0%; Pf growth 96h: 8.5%[5.75 µM]; Cycloheximide cs: -3.5; Pf growth 48h: 11.7µM*

How did Cc1ccc(-c2noc(=O)n2CC(=O)c2ccc(Cl)cc2)cc1 do in these assays?
NS1 function inh: 0.3%; Shiga inhibitor: 12.1; FBPA Giardia inh: 1.4%; Pf growth 96h: 0.3%; Cycloheximide cs: -0.4; Pf growth 48h: inconclusive

What do the screens show for `O=C(NCCc1ccccc1)c1ccc(=O)[nH]c1`?
NS1 function inh: inconclusive; Shiga inhibitor: 56.5*; FBPA Giardia inh: 2.6%; Pf growth 96h: 32.0%; Cycloheximide cs: 26.4; Pf growth 48h: 23.5%

How did Cn1cc([N+](=O)[O-])c(C(=O)NC2CCCCCCC2)n1 do in these assays?
NS1 function inh: -8.2%; Shiga inhibitor: 6.6; Pf growth 96h: -26.1%; Cycloheximide cs: 6.5; Pf growth 48h: 35.6%

Results for COc1ccc(/C(C)=N/Nc2ccc(C(=O)O)cc2)cc1OC ?
NS1 function inh: 15.4%; Shiga inhibitor: 62.8; FBPA Giardia inh: 0.7%; Pf growth 96h: 225.0%; Cycloheximide cs: 40.5*; Pf growth 48h: 256.4%

How did O=C(OCc1cc(=O)n2cc(Br)ccc2n1)c1ccc(Cl)c(S(=O)(=O)NCc2ccccc2)c1 do in these assays?
NS1 function inh: 2.2%; Shiga inhibitor: -3.0; FBPA Giardia inh: 2.3%; Pf growth 96h: inconclusive; Cycloheximide cs: -5.0; Pf growth 48h: -24.1%

Results for CC(C)OC(=O)N(C)c1ccc(C(O)(C(F)(F)F)C(F)(F)F)cc1 ?
NS1 function inh: -0.6%; Shiga inhibitor: 36.9; FBPA Giardia inh: -0.2%; Pf growth 96h: 40.0%; Cycloheximide cs: 20.0*
